The values below come from ChEMBL document CHEMBL4513146, “CO-ADD screening of Karazin Kharkiv National University (Ukraine) compounds”.

Test [1] deals with Staphylococcus aureus. The conditions noted are these: Concentration 32 ug.mL-1;; ASSAY_TEST Inhibition of Bacterial Growth; detection method Absorption (OD600); MEDIA CAMHB; plate type 384well; NBS; CORNING #3640; time 18 hr.
In test [2] the test system is Escherichia coli. The conditions noted are these: Concentration 32 ug.mL-1;; ASSAY_TEST Inhibition of Bacterial Growth; detection method Absorption (OD600); MEDIA CAMHB; plate type 384well; NBS; CORNING #3640; time 18 hr.

Potency and affinity values are given separately.

As usually defined, the Inhibition is the relative decrease from the control value, in per cent. For the compound `CC(C)Cn1c(=O)c2sccc2n2c(=O)n(CC(=O)N(C)c3ccccc3)nc12`, the Inhibition is on record as 4.88% in test [1] and -0.39% in test [2].
Taken in the same sequence, the figures for `Cc1cccc(C)c1NC(=O)Cn1nc2c3cc(-c4ccc(Cl)cc4)nn3ccn2c1=O` were -1.34% and -1.58%.
With `CCc1nnc2c(S(=O)(=O)N(Cc3cccc(C)c3)c3ccc(Cl)cc3)cccn12`, the Inhibition came out at 8.39% in test [1] and 0.27% in test [2].
As to `Cc1ccccc1Oc1nccn2c(=O)n(CC(=O)Nc3ccc(F)cc3F)nc12`, the Inhibition was 15.72% in test [1] and 1.95% in test [2].
`CCOC(=O)c1ccccc1NC(=O)Cn1nc2c(Oc3cccc(OC)c3)nccn2c1=O`: the Inhibition in test [1] is given as -10.31%; in test [2], 1.57%.
Regarding `COc1cccc(-n2ccn3c(SCC(=O)Nc4ccc5c(c4)OCCO5)nnc3c2=O)c1`, the results for the Inhibition in test [1] and in test [2] were 11.59% and -2.35%, respectively.
On to `Cc1cccc(NC(=O)Cn2nc3nc(N4CCCCCC4)ccn3c2=O)c1C`, for which the Inhibition in test [1] was 7.24%; in test [2], -2.03%.
For `COc1ccc(NC(=O)Cn2nc3c(SC4CCCCC4)nccn3c2=O)cc1` the same measures were -2.9% and -3.75%.
`Cc1nnc2c(SCC(=O)N3CCN(c4ccccc4F)CC3)nc3ccccc3n12`: the Inhibition in test [1] worked out at 19.81%; in test [2], 5.15%.
For `COc1cccc(CN(c2ccc(F)c(F)c2)S(=O)(=O)c2ccc3nncn3c2)c1`, the figures for the Inhibition in test [1] and in test [2] were -3.79% and -13.18%, respectively.
Consider `COc1ccccc1-n1ccn2c(SCC(=O)c3ccc(C)cc3C)nnc2c1=O`, for which the values for the Inhibition in test [1] and in test [2] were 6.26% and -10.12%, respectively.
For `Cc1cc(C)c(C(=O)CSc2nnc3c(=O)n(-c4ccc(F)c(F)c4)ccn23)cc1C`, the figures for the Inhibition in test [1] and in test [2] were 17% and -3.21%, respectively.
Consider `O=C(Cn1nc2nc(Nc3ccc(F)cc3)ccn2c1=O)Nc1ccc(F)cc1`, for which the results for the Inhibition in test [1] and in test [2] were -16.48% and -2.62%, respectively.
For `COc1ccc(OC)c(NC(=O)Cn2nc3ccc(-c4ccc(C)cc4)nn3c2=O)c1` the same measures were -7.96% and -11.89%.
Regarding `O=C(Cn1nc2ccc(Sc3ccccc3)nn2c1=O)N1CCN(c2ccc(F)cc2)CC1`, the results for the Inhibition in test [1] and in test [2] were 9.78% and 1.58%, respectively.
For the compound `CCCN(C)c1nccn2c(=O)n(CC(=O)Nc3cccc(Br)c3)nc12`, the Inhibition is given as 10.78% in test [1] and -4.19% in test [2].
For `CCOc1ccc(NC(=O)Cn2nc3c(N4CCCC4)nccn3c2=O)cc1` the same measures were 0.84% and -1.53%.
`CCC(Sc1nnc2c(=O)n(-c3ccccc3)ccn12)C(=O)Nc1cc(F)ccc1F` (stereo not given): the Inhibition is 6.45% in test [1] and -6.05% in test [2].
With `CCc1ccc(NC(=O)Cn2nc3ccc(SC4CCCCC4)nn3c2=O)cc1`, the Inhibition came to 16.16% in test [1] and 2.08% in test [2].
For the compound `COc1ccc(NC(=O)Cn2nc3c(Sc4ccccc4)nccn3c2=O)c(OC)c1`, the Inhibition is given as -11.13% in test [1] and -9.08% in test [2].
Consider `C=Cc1ccc(CN(c2cccc(F)c2)S(=O)(=O)c2ccc3nnc(C)n3c2)cc1`, for which the results for the Inhibition in test [1] and in test [2] were 2.75% and -8.1%, respectively.
Taken in the same sequence, the figures for `CCc1ccc(N(Cc2ccc(F)cc2)S(=O)(=O)c2cccn3c(C)nnc23)cc1` were 6.87% and -8.04%.
With `Cc1cccc(C)c1NC(=O)CSc1nc2ccccc2n2c(C)nnc12`, the values for the Inhibition in test [1] and in test [2] were 11.69% and -4.17%, respectively.
In the case of `Cc1ccc(NC(=O)Cn2nc3ccc(SC4CCCCC4)nn3c2=O)cc1`, the Inhibition in test [1] is listed as -13.21%; in test [2], -13.34%.
For `COc1cc(NC(=O)Cn2nc3ccc(SC(C)C)nn3c2=O)cc(OC)c1`, the Inhibition in test [1] is reported as -7.38%; in test [2], -2.23%.
With `Cc1ccc(Oc2nc3ccccc3n3c(=O)n(CC(=O)Nc4cccc(C(F)(F)F)c4)nc23)cc1`, the Inhibition in test [1] is given as 0.5%; in test [2] it was -3.3%.
Regarding `Cc1c(Cl)cccc1NC(=O)Cn1nc2c3c4c(sc3ncn2c1=O)CCCCC4`, the Inhibition in test [1] is 3.69%; in test [2], -0.38%.
`Cc1ccc(-c2ccc3nn(CC(=O)N4CCN(c5ccc(F)cc5)CC4)c(=O)n3n2)cc1C`: the Inhibition in test [1] was -6.93%; in test [2] it was -8.27%.
As for `Cc1ccc(-c2ccc3nnc(CCC(=O)NCc4cccc(Br)c4)n3n2)cc1C`, the Inhibition in test [1] is 4.83%; in test [2], -5.02%.
For `COc1ccc(CNC(=O)CCc2nnc3ccc(-c4ccccc4)nn23)cc1OC` the same measures were 1.5% and -2.82%.
`Cc1ccc(NC(=O)Cn2nc3c(Oc4cccc(C)c4C)nccn3c2=O)c(Br)c1`: the values for the Inhibition in test [1] and in test [2] were 0.42% and -4.42%, respectively.
Regarding `Cc1cccc(Oc2nccn3c(=O)n(CC(=O)Nc4ccccc4C(F)(F)F)nc23)c1C`, the Inhibition in test [1] turned out to be 14.33%; in test [2], 3.1%.
Consider `Cc1ccc(Sc2nccn3c(=O)n(CC(=O)Nc4ccc(C)c(Cl)c4)nc23)c(C)c1`, for which the Inhibition is listed as 6.61% in test [1] and -6.53% in test [2].
On to `CCOc1ccc(-n2ccn3c(SCC(=O)c4cccc(OC)c4)nnc3c2=O)cc1`, for which the results for the Inhibition in test [1] and in test [2] were 10.49% and -5.2%, respectively.
Consider `COc1ccc(N2CCN(C(=O)Cn3nc4c(Oc5ccccc5)nccn4c3=O)CC2)cc1`, for which the values for the Inhibition in test [1] and in test [2] were 16.39% and 4.58%, respectively.
